HCMV inh: inhibitors of human cytomegalovirus. HFF cells, HCMV-luciferase reporter, 72 h; hits give low values. activity change, negative = inhibition, % at 57.5 µM. hit rate 4.5% among 410,000; in the data active = activity change below about -60%; inconclusive = no clear call, values can overlap the other calls; inactive = above about -39%; also: % is scaled to controls: 0 for no effect and ±100 for the full control effect
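Human foreskin fibroblasts infected with luciferase-reporter HCMV at MOI 1 PFU/cell, compounds at two doses. Luciferase measured 72 h post infection; normalized to buffer-only basal and Salinomycin (10uM) controls.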
HCV inh: HCV inhibition; Huh7.5.1 HCVcc-Cre infection, luciferase reporter, 44 h; Potency, µM (titrated, usually from 41.8 µM), without a hit: at the highest dose activity change, negative = inhibition, actives largely listed as inhibitors; hit rate 3.4% among 340,000; AID 651820; also: potency is read from the fitted curve at half-maximal effect; % is scaled to controls: 0 for no effect and ±100 for the full control effect
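Infectious HCVcc-Cre (~0.5 moi) was added to cells just after compound, with cells seeded 4 h earlier at 1,000 per well. Luciferase activity after 44 h culture reported infection; substrate was incubated 15 min at room temperature before reading.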
Pf growth 48h: P. falciparum growth inhibition at 48 hours (one generation); AID 504832; hit rate 5.9% among 310,000; P. falciparum luciferase growth in erythrocytes, 48 h; Potency, µM (top dose mostly 28.7 µM), for inactives: at the top dose activity change, negative = inhibition, actives largely listed as inhibitors; also: potency is read from the fitted curve at half-maximal effect; % is scaled to controls: 0 for no effect and ±100 for the full control effect
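Growth was read as firefly luciferase luminescence after a 48 h, 37 C, 5% CO2 exposure of compounds to reporter-bearing P. falciparum cultures (0.1% parasitemia, 2% hematocrit final) in Albumax-supplemented RPMI 1640.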
Pf growth 96h: inhibits malaria parasite growth, 96 h. P. falciparum luciferase reporter growth, 96 h. Potency, µM (highest dose often 28.7 µM), without a hit: at the highest dose activity change, negative = inhibition, most hits filed as inhibitors. hit rate 6.9% among 320,000; also: potency is read from the fitted curve at half-maximal effect; % is scaled to controls: 0 for no effect and ±100 for the full control effect
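Delayed-death screen, second-generation endpoint: infected erythrocytes, 2% hematocrit, 0.05% parasitemia final; 96 hours at 37 C, 5% CO2; luciferase detection reagent; luminescence decrease equals reduced growth.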
Cycloheximide cs: counter-screen hit for Shiga toxin inhibitors, cycloheximide; cell reporter, cycloheximide protein synthesis inhibition counterscreen; hit rate 12% among 300,000; max response, %; AID 2314; in the data active = max response mostly above about 13%, no sharp cut-off; inactive = mostly below about 14%; also: read at 38.3 µM for the half of the compounds with a filed dose; 0% is about no effect
Shiga inhibitor: blocks Shiga toxin action in Vero cells; Vero cells, Shiga toxin protein synthesis inhibition reporter; inhibition, % at 38.7 µM; hit rate 9.2% among 290,000; AID 2315; in the data active = inhibition mostly above about 28%, no sharp cut-off; inactive = mostly below about 43%; also: 0% is about no effect
An asterisk follows results filed as active; u = inconclusive; x = no result shown. Only some compounds are listed: those with a hit (about 21% of all), similar ones and a draw of the others. Unless noted, calls follow the shape of the dose curve; as a rule, active = well fitted inhibition curve with a large enough effect; inconclusive = small, poorly fitted or top-dose-only effect, or another doubt; inactive = no such curve, though single readings can be large or run the other way.

SMILES	HCMV inh	HCV inh	Pf growth 48h	Pf growth 96h	Cycloheximide cs	Shiga inhibitor
CCN(C(=O)COC(=O)CSc1ccc(F)cc1)c1c(N)n(Cc2ccccc2)c(=O)[nH]c1=O	0.0	12.8%	-7.7%	-5.4%	x	x
Cc1ccc(CNC(=O)CCc2c(C)nc3nc(C)nn3c2C)cc1	8.8	x	x	x	x	x
C[C@H](CO)N1C[C@H](C)[C@@H](CN(C)S(=O)(=O)c2cccs2)Oc2c(NC(=O)C3CC3)cccc2C1=O	5.9	18.0%	x	x	x	x
Cc1[nH]c(=O)[nH]c(=O)c1NC(=O)CSc1ncccc1-c1nc2ccccc2[nH]1	12.1	-4.7%	24.2%	u	20.2	48.8
COc1ccc(-n2nc(C(=O)NCC(=O)N3CCC4(CC3)OCCO4)c3ccccc3c2=O)cc1	70.3	-13.4%	4.9%	2.7%	10.5	24.9
C=CCn1c(=O)/c(=C/c2cc(OC)c(OC)c(OC)c2)s/c1=C(/C#N)c1nc2ccccc2n1C	-20.4	u	5.22µM*	80.0%	-7.6	-8.2
Cc1ccc(C)c(Nc2ncccc2C(=O)NCc2cccs2)c1	79.5	-27.7%	12.6%	9.28µM*	11.2	1.5
CCOC(=O)C(C)n1cnc2c(cnn2-c2ccc(Cl)cc2)c1=O (stereo unspecified)	3.1	-9.4%	51.9%	12.7%	10.6	-24.6
CCO[C@H]1OC(C(=O)O)=C[C@@H](c2coc3ccccc3c2=O)[C@@H]1CCCO	-7.6	46.1%	x	x	x	x
CCOC(=O)c1sc(-c2ccc(Cl)cc2)nc1O	-21.4	28.7%	u	u	-1.2	-14.0
O=S(=O)(Nc1cccc(-c2ccc(N3CCCCCC3)nn2)c1)c1ccccc1Cl	-75.7*	11.2µM*	25.8%	u	33.6*	57.7*
Nc1ncnc2c1nc(SCCO)n2Cc1ccccc1	-74.0*	10.4%	22.4%	-4.5%	-3.8	-16.5
Cc1nnc(N2CCCC(C(=O)Nc3cc(F)ccc3F)C2)c2nn(-c3ccccc3)c(C)c12 (stereo unspecified)	-21.3	11.2µM*	u	u	1.1	-3.0
CCN(Cc1ccncc1)C(=O)c1cc(COc2ccc(C)c(C)c2)on1	-74.1*	u	u	44.4%	2.9	16.9
COc1ccccc1Cn1c(C)c(C(=O)NCc2ccc(C#N)cc2)sc1=O	-17.3	x	x	x	x	x
Cc1ccc(-n2ncc(C(=O)N3CCN(C4CCCCC4)CC3)c2C2CCN(C(=O)OC(C)(C)C)CC2)cc1C	0.0	x	x	x	x	x
C/C(=N\NS(=O)(=O)c1ccccc1)c1ccc2c(c1)OCO2	-19.8	7.0%	79.2%	40.0%	12.4*	15.7
CCCCNC(=O)C[C@@H]1C[C@@]2(C(=O)OC)CCCCC=C2N(Cc2ccc3c(c2)OCO3)C1=O	-8.6	x	x	x	x	x
CCOC(=O)c1sc(-c2ccc(Br)cc2)cc1N	58.5	x	119.5%	58.8%	54.3*	113.9*
Cc1ccc(C)c(NC(=O)CN2C(=O)CCc3ccccc32)c1	22.3	x	x	x	x	x
COc1ccc(C)cc1-n1nnnc1SCn1nnc2ccccc2c1=O	-80.0*	u	x	12.8%	-2.2	-3.6
CCCCC(CC)COC(=O)CC(C(=O)OCC(CC)CCCC)S(=O)(=O)O (stereo unspecified)	12.6	x	-4.0%	-1.6%	-5.5	-6.9
COc1ccc(OC)c(C(=O)Cn2nnc3ccccc3c2=O)c1	-20.8	-19.0%	4.5%	x	-2.7	-5.3
CC(c1ccccc1)N1CCn2c(nc3cc(NC(=O)c4cccs4)ccc32)C1 (stereo unspecified)	-73.2*	10µM*	u	x	21.4*	26.3
COc1cc(NS(=O)(=O)c2ccc3oc(=O)c4ncn(C)c4c3c2)cc(OC)c1	-36.9	x	x	x	x	x
Cc1ccc(-c2noc(C3CCCN(C(=O)c4cccc([N+](=O)[O-])c4)C3)n2)o1 (stereo unspecified)	-7.5	u	26.1%	26.1%	38.8*	85.0*
CCC(=O)Nc1ccc(C(=O)NCc2ccccn2)cc1	33.1	-4.3%	4.5%	u	-3.6	3.1
Cc1cccc(-n2ncc3c(NCc4ccc5c(c4)OCO5)ncnc32)c1	-9.5	u	0.3%	-0.8%	18.1*	97.3*
CC(=O)Nc1nc(C)c(CCCOc2ccc([N+](=O)[O-])cc2)c(=O)[nH]1	6.6	6.3%	81.7%	u	-3.7	-1.6
C[C@@H]1CN([C@@H](C)CO)C(=O)CCCn2cc(nn2)CO[C@H]1CN(C)C(=O)C1CC1	2.5	x	x	x	x	x
